Bioassay records (PubChem)
A selection: hits, their analogues and other compounds. The true share with any hit is near 6.9%.
BAZ2B inh: blocks human BAZ2B; AlphaScreen BAZ2B-H3K14Ac peptide displacement; Q9UIF8; AID 504333; hit rate 4.4% among 360,000; Potency, µM (top dose mostly 114 µM), usual class: inhibitors; further: nearly all actives have a fitted effect of over 60% in size
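In this displacement format the biotinylated H3(5-23) peptide acetylated at Lys14 serves as ligand at 50 nM, with BAZ2B at 50 nM in PBS pH 7.4 containing 0.01% Tween-20. Donor and acceptor beads are 10 ug/mL final.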
PLK1 PBD block: PLK1 (human) polo-box domain binding inhibition | P53350 | Plk1 PBD binding of FITC phosphopeptide, fluorescence polarization | Potency, µM, hits mostly inhibitors | hit rate 2.8% among 360,000 | AID 720504; further: series mostly up to about 57 µM; nearly all actives have a fitted effect of over 65% in size
L3MBTL1 block: blocks human L3MBTL1; Q9Y468; AlphaScreen L3MBTL1–H3K9me1 peptide binding; Potency, µM (top dose mostly 57.1 µM), actives largely listed as inhibitors; hit rate 0.66% among 230,000; further: nearly all actives have a fitted effect of over 60% in size
Target sequence (Q9Y468 whole entry, looked up): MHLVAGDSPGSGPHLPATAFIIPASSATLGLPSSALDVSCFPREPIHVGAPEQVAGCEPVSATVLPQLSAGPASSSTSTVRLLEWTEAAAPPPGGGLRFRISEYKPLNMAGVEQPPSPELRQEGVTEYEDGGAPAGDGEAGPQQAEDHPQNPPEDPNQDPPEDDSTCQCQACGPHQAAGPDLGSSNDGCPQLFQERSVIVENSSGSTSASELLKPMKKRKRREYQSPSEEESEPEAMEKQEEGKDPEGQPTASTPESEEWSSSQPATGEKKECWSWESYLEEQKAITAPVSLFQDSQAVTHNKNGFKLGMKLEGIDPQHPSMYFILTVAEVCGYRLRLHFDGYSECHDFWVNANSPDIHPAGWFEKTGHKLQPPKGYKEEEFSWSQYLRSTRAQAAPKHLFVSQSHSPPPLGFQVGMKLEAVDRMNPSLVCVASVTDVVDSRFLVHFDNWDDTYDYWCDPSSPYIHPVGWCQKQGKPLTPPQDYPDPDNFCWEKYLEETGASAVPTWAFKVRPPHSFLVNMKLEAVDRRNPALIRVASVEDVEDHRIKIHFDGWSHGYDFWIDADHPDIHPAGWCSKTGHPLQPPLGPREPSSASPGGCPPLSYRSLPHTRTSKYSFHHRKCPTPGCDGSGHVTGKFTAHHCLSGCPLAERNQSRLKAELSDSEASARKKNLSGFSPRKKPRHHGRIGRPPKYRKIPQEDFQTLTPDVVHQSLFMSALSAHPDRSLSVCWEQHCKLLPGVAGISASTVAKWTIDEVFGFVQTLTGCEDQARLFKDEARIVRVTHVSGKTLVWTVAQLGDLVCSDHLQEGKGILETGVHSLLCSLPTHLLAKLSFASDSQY
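L3MBTL1 50 nM + b-AHA-H3(1-15)K9me1 75 nM, 30 min RT; compound added, 30 min RT; streptavidin donor/Ni-chelate acceptor beads 10 ug/mL each final, 30 min RT dark; AlphaScreen read.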
VDR inhibitor: blocks the human vitamin D receptor; hit rate 0.93% among 400,000; AID 504847; P11473; VDR-SRC2-3 peptide fluorescence polarization, 2 h; Potency, µM, hits mostly inhibitors
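Measured by FP: displacement of SRC2-3 coactivator peptide from VDR by library compounds, following a two-hour ambient incubation.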
HP1b binding inh: inhibitors of HP1-beta chromodomain binding to methylated histone tails. hit rate 0.56% among 390,000. Potency, µM (doses to about 114 µM), hits mostly inhibitors. P83916. AlphaScreen HP1-beta / biotin-H3K9me3 peptide binding; further: nearly all actives have a fitted effect of over 70% in size
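HP1-beta protein (50 nM final) preincubated 30 min at room temperature with biotinylated H3(1-18)K9me3 peptide (50 nM) in PBS pH 7.4, 0.01% Tween-20, then compound added for 30 min. AlphaScreen streptavidin donor/nickel chelate acceptor beads (10 ug/mL final), 30 min dark, luminescence read.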
JMJD2A Tudor inh: JMJD2A Tudor domain (human) inhibition | hit rate 4.4% among 390,000 | AlphaScreen JMJD2A-Tudor / H3K4me3 peptide binding | O75164 | AID 504339 | Potency, µM (titrated, usually from 114 µM), most hits filed as inhibitors; further: nearly all actives have a fitted effect of over 50% in size
Numbers stand for hits; – = inactive; ? = inconclusive; · = no result given. The call rests on the fitted dose curve; in most records, active means well fitted curve in the direction sought with a large enough effect; inconclusive means small, poorly fitted or top-dose-only effect, or another doubt; inactive means no such curve, though single readings can be large; an effect the other way counts as inactive or inconclusive.

SMILES | BAZ2B inh | PLK1 PBD block | L3MBTL1 block | VDR inhibitor | HP1b binding inh | JMJD2A Tudor inh
COc1ccc(C(=O)/C=C/c2ccc(N3CCCCC3)c([N+](=O)[O-])c2)cc1 | 4µM | – | ? | ? | 25µM | 11µM
CN1CCN(c2oc(-c3ccccc3)nc2S(=O)(=O)c2ccc(Br)cc2)CC1 | 35.5µM | – | · | – | ? | 56.2µM
Cc1sc2nc(C3CC3)nc(N3CCN(C(=O)c4ccc(Cl)cc4)CC3)c2c1C | ? | – | · | – | – | 44.7µM
O=C(CSc1ccsc1[N+](=O)[O-])Nc1cc(F)ccc1F | 20µM | ? | 39.8µM | – | ? | 44.7µM
COc1cc2c(cc1OC)C(=O)C(c1ccc3c(c1)OCO3)CC2 (centres undefined) | · | – | · | · | · | ·
O=C(CNC(=O)c1ccccc1)OCCOc1cccc(Cl)c1 | – | – | – | – | – | –
COc1cccc(NS(=O)(=O)c2ccc3[nH]cc(C(=O)N(C)C4CCCCC4)c(=O)c3c2)c1 | – | · | · | – | – | –
COc1ccc(S(=O)(=O)NCc2cc(-c3ccccc3Cl)no2)cc1 | – | – | – | – | – | –
Cn1ccc2cc3c(cc21)CCN3C(=O)Nc1cccnc1 | ? | – | – | ? | – | 79.4µM
COC1(C)CC2C(CC1OC(=O)c1cc([N+](=O)[O-])cc([N+](=O)[O-])c1)C2(C)C (centres undefined) | 7.1µM | – | – | – | ? | 25µM
C/C(=N\NC(=O)c1cccc2ccccc12)c1ccccn1 | 16µM | – | · | – | – | 56µM
Cc1nc(NC(=O)CCc2ccccc2)sc1C | ? | 15µM | – | 89.1µM | ? | –
Cc1cc(C)n(CC(=O)N/N=C/c2cc([N+](=O)[O-])ccc2O)n1 | 40µM | – | ? | – | – | ?
CCN(CC)C(=O)c1sc2c(c1C)c(=O)n(-c1ccc(C)c(C)c1)c(=O)n2Cc1cc(=O)n2ccccc2n1 | – | · | · | – | – | –
Brc1ccc(-c2csc(N/N=C/c3ccco3)n2)cc1 | 8.9µM | – | · | – | – | –
C/C(=N\NC(=O)c1cccc(N/N=C(\C)c2ccncc2)c1)c1ccncc1 | ? | 27µM | – | – | – | –
Cc1ccc(-c2nnn(CCOc3cccc(Br)c3)n2)cc1 | – | – | – | – | – | –
CCOc1cc(Br)cc(/C=N/NC(=O)c2cccnc2)c1O | 28µM | – | ? | – | – | 40µM
O=[N+]([O-])c1cccc(Oc2cnccn2)c1 | – | – | · | – | – | –
CCOC(=O)CN(c1ccccn1)S(=O)(=O)c1ccccc1 | – | – | – | – | – | –
CCOC(=O)C(=CNNc1cccc(Cl)c1)C(=O)OCC | – | 9.5µM | – | ? | ? | 79µM
COc1cccc(/C=C/c2nc(S(=O)(=O)c3ccccc3)c(N(C)C)o2)c1 | – | – | · | – | – | –
c1ccc2c(Nc3nc4c(s3)CCCC4)cccc2c1 | 50.1µM | ? | – | – | ? | –
CCCCCn1c(C(Cc2ccccc2)NC(=O)COC)nc2ccccc21 (centres undefined) | – | – | – | – | – | –
COc1ccc(NC(=O)CN2CCC(NC(=O)c3ccc(OC)cc3)CC2)cc1 | – | – | – | – | – | –
SMILES | BAZ2B inh | PLK1 PBD block | L3MBTL1 block | VDR inhibitor | HP1b binding inh | JMJD2A Tudor inh
COc1cccc(CNC(=O)c2c(C)nn(-c3cccc(C)c3)c2-n2cccc2)c1 | – | · | · | – | – | –
CCN1CCN(S(=O)(=O)c2cccc(S(=O)(=O)N3CCOCC3)c2)CC1 | – | – | – | – | – | –
O=C(Nc1ccccc1-c1ccccc1)c1ccc(Cl)c([N+](=O)[O-])c1 | – | – | – | – | – | –
Cc1nc(N/N=C/c2ccc(O)cc2O)cc(N2CCOCC2)n1 | 45µM | – | – | – | – | 79µM
CCOc1ccc(OCC)c(NC(=O)Cn2ncc3c4ccccc4n(Cc4ccccc4)c3c2=O)c1 | – | · | · | – | – | –
Cc1ccc(S(=O)(=O)CCC(=O)OCc2cc(=O)oc3cc(C)ccc23)cc1 | · | – | – | – | – | –
C#CCn1c(C2CC(=O)N(c3ccc(OC)cc3)C2)nc2ccccc21 (centres undefined) | – | · | · | – | – | –
CC(C)CC(=O)n1sc(NC(=O)c2ccccc2)nc1=O | – | – | – | 44.7µM | – | –
Cc1ccc(-n2c(=S)[nH]c3sc4c(c3c2=O)CCc2ccccc2-4)cc1 | – | 30µM | – | – | – | –
CC(C)CN(C(=O)COC(=O)Cc1c[nH]c2ccccc12)C1CCS(=O)(=O)C1 (centres undefined) | – | 26.7µM | – | – | ? | ?
O=C(Cc1ccc(Cl)cc1)Nc1ncc([N+](=O)[O-])s1 | – | ? | – | – | – | –
CCOc1cc(/C=N/Nc2ccc(S(=O)(=O)Nc3ccccc3C(=O)O)cc2[N+](=O)[O-])cc(Cl)c1O | · | 7.5µM | · | · | · | ·
Cc1ccc(S(=O)(=O)n2nc(OC(=O)c3c(-c4ccccc4Cl)noc3C)cc2N)cc1 | ? | 2.67µM | – | – | – | ?
O=c1[nH][nH]c(=S)n1-c1ccccc1C(F)(F)F | ? | · | – | · | · | ·
Cc1ccc(C(=O)Nc2nc(=O)n(C(=O)c3ccccc3Cl)s2)cc1 | – | ? | · | 17.8µM | – | –
c1ccc(OCCOCCN2CCOCC2)cc1 | – | – | · | – | – | –
O=C(/C=C/c1ccccc1)CCN1CCOCC1 | · | 21.2µM | · | 39.8µM | – | 89.1µM
CC(=O)N1CCc2cc(S(=O)(=O)NC(CC(C)C)C(=O)N3CCn4c3nc3ccccc34)ccc21 (centres undefined) | – | – | – | – | – | –
CNc1c(C(=O)O)ccc2c1C(=O)c1ccccc1C2=O | 35µM | – | – | – | 45µM | –
Cc1noc(C)c1-c1ccc2ncnc(NCc3cccc(-c4ccccc4)c3)c2c1 | – | · | – | · | · | –
COc1cccc(-c2cncnc2NCc2ccccc2)c1 | · | · | · | – | · | ·
Nc1cc(S(=O)(=O)Nc2ccccc2Cl)ccc1N1CCCC1 | ? | – | ? | – | – | ?
CCC(C(=O)NCc1ccccc1OC)n1nc(C)n2c(cc3occc32)c1=O (centres undefined) | – | – | · | – | – | –
Nc1nc(C2C(=O)CCCC2=O)cs1 | 45µM | – | – | – | – | 10µM
Cc1c(N=CC=Nc2c(C)n(C)n(-c3ccccc3)c2=O)c(=O)n(-c2ccccc2)n1C | – | · | – | · | · | ·
SMILES | BAZ2B inh | PLK1 PBD block | L3MBTL1 block | VDR inhibitor | HP1b binding inh | JMJD2A Tudor inh
O=c1oc2ccccc2nc1/C=C(O)/C=C\c1ccccc1 | ? | – | – | ? | – | –
Cc1noc(-c2ccc(NC(C)c3ccccc3)c([N+](=O)[O-])c2)n1 (centres undefined) | – | · | · | – | – | –
CN(C)CCN(C(=O)CN1C(=O)c2ccccc2C1=O)c1nc2cc3c(cc2s1)OCO3 | 89.1µM | – | · | – | – | –
COc1ccc(NC(=O)c2ccccn2)cc1OC | – | – | – | – | – | –
COc1ccc(CCNc2nc(-c3sc(C)nc3C)cs2)cc1OC | 32µM | – | · | – | ? | 3.2µM
O=C(Cc1ncc(C(F)(F)F)cc1Cl)NCc1cccnc1 | – | – | · | – | – | –
C/C(=N\NC(=O)c1ccc(Cl)c(Cl)c1)c1ccccn1 | 7.9µM | – | · | – | – | ?
